The results in this text go back to PubChem BioAssay (EPA / NIEHS).

Inconclusive results are not listed. Active and inactive are the calls of the source. The calls were made as follows: active = hit-call score of the fitted dose curve at least 0.9, where 1 is the maximum; inconclusive = response in the unintended direction; inactive = score below 0.9.

A short description of assay [1]: Tanguay_ZF_120hpf_JAW_legacy: (Legacy) Oregon State University Tanguay Lab 120 Hour Post-fertilization zebrafish Assay for Jaw Malformation (AID 2283638).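 As to AC50: active means more embryos with jaw malformation than DMSO controls.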 Put shortly:
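Dechorionated Tropical 5D wild-type zebrafish embryos, one per well, exposed statically from 6 hpf to 120 hpf at 28C in 0.64% DMSO. Jaw malformation was scored by brightfield microscopy as present or absent. It was not scored in dead embryos.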

Assay [2] can be described thus: Tanguay_ZF_120hpf_OTIC_legacy: (Legacy) Oregon State University Tanguay Lab 120 Hour Post-fertilization zebrafish Assay for Otic Vesicle Malformation (AID 2283639). In outline: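 Otic vesicle malformation is read as a yes/no morphology call at 120 hpf. Exposure is static at 28C with 0.64% (vol/vol) DMSO; embryos that die are excluded from non-mortality endpoints.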

The nature of assay [3]: Tanguay_ZF_120hpf_PE_legacy: (Legacy) Oregon State University Tanguay Lab 120 Hour Post-fertilization zebrafish Assay for Pericardial Edema (AID 2283640).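 As to AC50: potency for increased incidence of pericardial edema versus DMSO baseline.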 Put shortly: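 Tropical 5D wild-type zebrafish embryos were statically exposed until 120 hpf at 28C, with 0.64% DMSO final. Pericardial edema was scored by brightfield as present or absent; endpoints were not scored in dead embryos.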

Assay [4] in a line: Tanguay_ZF_120hpf_BRAI_legacy: (Legacy) Oregon State University Tanguay Lab 120 Hour Post-fertilization zebrafish Assay for Brain Malformation (AID 2283641). In outline: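 Tropical 5D wild-type zebrafish embryos exposed statically until 120 hpf at 28C, 0.64% DMSO final, sealed and dark. Brain malformation scored present/absent by brightfield at 120 hpf; dead embryos excluded. Trimethyltin chloride 5uM positive control.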

Assay [5] is described as follows: Tanguay_ZF_120hpf_SOMI_legacy: (Legacy) Oregon State University Tanguay Lab 120 Hour Post-fertilization zebrafish Assay for Somite Malformation (AID 2283647). Put shortly:
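Dechorionated Tropical 5D wild-type zebrafish embryos, one per well from 6 hpf, statically exposed at 28C to 120 hpf in 0.64% DMSO; somite malformation scored present/absent by brightfield; trimethyltin 5 uM positive control; dead embryos not scored.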

The nature of assay [6]: Tanguay_ZF_120hpf_PFIN_legacy: (Legacy) Oregon State University Tanguay Lab 120 Hour Post-fertilization zebrafish Assay for Pectoral Fin Malformation (AID 2283648).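 Also: each larva judged yes or no for fin defect by brightfield with dead larvae skipped.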 Put shortly: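 Tropical 5D wild-type embryos, dechorionated with pronase at 4 hpf, were placed singly in wells at 6 hpf and statically exposed until 120 hpf at 28C, sealed and dark, with 0.64% (vol/vol) final DMSO; pectoral fin malformation scored present/absent.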

A short description of assay [7]: Tanguay_ZF_120hpf_PIG_legacy: (Legacy) Oregon State University Tanguay Lab 120 Hour Post-fertilization zebrafish Assay for Pigmentation Malformation (AID 2283650). Put shortly:
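Tropical 5D wild-type zebrafish embryos, dechorionated with pronase at 4 hpf, were exposed singly from 6 hpf to 120 hpf statically at 28C in sealed, dark plates with 0.64% DMSO; pigmentation scored present/absent by brightfield microscopy, fitted against DMSO.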

Assay [8] can be described thus: Tanguay_ZF_120hpf_CIRC_legacy: (Legacy) Oregon State University Tanguay Lab 120 Hour Post-fertilization zebrafish Assay for Circulatory Malformation (AID 2283651). In outline:
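Using wild-type Tropical 5D zebrafish, we exposed dechorionated embryos from 6 to 120 hpf in embryo medium with 0.64% DMSO. Circulatory defects were scored as present or absent; 5uM trimethyltin chloride served as positive control.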

Assay [9] can be described thus: Tanguay_ZF_120hpf_CFIN_legacy: (Legacy) Oregon State University Tanguay Lab 120 Hour Post-fertilization zebrafish Assay for Caudal Fin Malformation (AID 2283649). In outline: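 Dechorionated Tropical 5D wild-type embryos, one per well from 6 hpf, static exposure to 120 hpf at 28C in 0.64% DMSO. Caudal fin malformation scored by brightfield as present/absent; not scored in dead embryos.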

As to `Cc1cnc(C2=NC(C)(C(C)C)C(=O)N2)c(C(=O)O)c1` (configuration not stated), the compound was classed as inactive in assay [1], in assay [2], in assay [3], in [4], in assay [5] and in assay [6]. The call in assay [7] and in assay [8] was inactive.
For `CCOP(=O)(OCC)Oc1nc(Cl)c(Cl)cc1Cl`, the outcome in assay [1], in assay [2], in assay [3], in [4], in assay [5] and in assay [6] was inactive. Besides, the call in assay [9], in assay [7] and in [8] was inactive.
For the compound `CCNP(=S)(OC)O/C(C)=C/C(=O)OC(C)C` (configuration not stated), the call in [1], in [2], in [3], in [4], in assay [6] and in assay [9] was inactive. Besides, the call in assay [7] and in assay [8] was inactive.
As to `CC(C)=CC1C(C(=O)OCc2coc(Cc3ccccc3)c2)C1(C)C` (configuration not stated), the result in assay [1], in assay [2], in [3], in assay [4], in assay [6] and in assay [9] was inactive. Besides, the compound was called inactive in assay [7] and in assay [8].
For `Clc1cccc(C(Cl)(Cl)Cl)n1`, the result in [1], in assay [2], in [4], in assay [5], in assay [6] and in [9] was inactive. Also, the outcome in assay [8] was inactive.
`CC1(C)CON(Cc2ccccc2Cl)C1=O`: the compound was classed as inactive in assay [1], in [2], in [3], in assay [4], in assay [5] and in [6]. Further, the compound was classed as inactive in assay [9], in assay [7] and in [8].
Consider `CS(=O)(=O)c1ccc(C(=O)C2C(=O)CCCC2=O)c([N+](=O)[O-])c1`, for which the call in assay [1], in [2], in [3], in [4], in [5] and in [6] was inactive. Also, the result in [9], in [7] and in [8] was inactive.
By AC50 is commonly meant the concentration giving half of the maximal activity seen. For the compound `COCC(C)N(C(=O)CCl)c1c(C)csc1C` (configuration not stated), the AC50 in assay [1] is 25.6 µM (active); in assay [2], 8.94 µM (active); in assay [3] it was 31 µM (active); in assay [4], 8.88 µM (active); in [5], 30.4 µM (active); in assay [6], 35.6 µM (active). In addition, the AC50 is 36.2 µM (active) in [9], 8.81 µM (active) in assay [7] and 24.5 µM (active) in assay [8].
Regarding `CCCCC(C#N)(Cn1cncn1)c1ccc(Cl)cc1` (configuration not stated), the result in [2], in assay [4], in [5], in assay [9], in assay [7] and in [8] was inactive. Further, the AC50 in [3] was 46.8 µM (active); in assay [6], 24.1 µM (active).
For the compound `CCOc1nc(F)cc2nc(S(=O)(=O)Nc3c(Cl)cccc3Cl)nn12`, the outcome in [1], in [2], in [3], in assay [4], in assay [5] and in assay [6] was inactive. In addition, the compound was classed as inactive in assay [9], in assay [7] and in [8].
Consider `COC(=O)NS(=O)(=O)c1ccc(N)cc1`, for which the outcome in assay [1], in [3], in assay [4], in assay [6], in assay [9] and in [7] was inactive.
As to `COc1ccc(-c2ccccc2)cc1NNC(=O)OC(C)C`, the result in assay [1], in [2], in assay [3], in assay [4], in assay [5] and in assay [6] was inactive. Also, the compound was classed as inactive in assay [9], in assay [7] and in assay [8].
As for `CS(=O)(=O)c1cc(C(F)(F)F)ccc1C(=O)c1cnoc1C1CC1`, the compound was called inactive in assay [1], in assay [2], in assay [3], in assay [5], in assay [6] and in [9]. In addition, the outcome in [7] and in assay [8] was inactive.
For `CC(C)NC(=O)N1CC(=O)N(c2cc(Cl)cc(Cl)c2)C1=O`, the outcome in assay [2], in assay [3], in assay [4], in assay [5], in assay [6] and in [9] was inactive. The compound was classed as inactive in assay [7] and in assay [8].
Consider `Nc1cnn(-c2ccccc2)c(=O)c1Cl`, for which the compound was classed as inactive in [2], in assay [3], in assay [4], in assay [5], in assay [6] and in [9]. Besides, the call in [7] and in assay [8] was inactive.
Regarding `Clc1nc(Cl)nc(Nc2ccccc2Cl)n1`, the outcome in [1], in assay [3], in assay [6], in [9] and in assay [8] was inactive.
Consider `O=C1C2CC=CCC2C(=O)N1SC(Cl)(Cl)Cl` (configuration not stated), for which the outcome in assay [1], in [2], in assay [3], in [4], in [5] and in assay [6] was inactive. In addition, the call in assay [9], in assay [7] and in assay [8] was inactive.
